Measured values published in PubChem BioAssay AID1159580 (chemical genetic matrix, 2015).
Several values for one entry are separate records, joined by “and”; a condition that tells them apart may be missing. Equal values may be shown once. Hit rate of the full screen: of about 5,500 compounds, about 2,000 (36%) were called active. Inconclusive results (about 18%) are left out. Cut-off read from the data, not from the text of the source: active = normalized growth mostly below about 0.91 (no sharp cut-off); inconclusive = no clear call, values can overlap the other calls; inactive = mostly above about 0.92. The list shows a part of the results.

Experiment: chemical genetic growth profiling, strain panel (AID 1159580);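 note: tested at 20 µM; growth read once vehicle control cultures reached saturation at 30 °C; 1 = growth at the plate median or of vehicle wells; lower values mean less growth of the strain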
Details: S. cerevisiae deletion strains, growth OD

Measured: normalized growth

COC(=O)COc1cc(Cl)c(Cl)cc1Cl
0.853 (inactive) and 0.874 (active): locus YJL095W, strain BCK1, stronger effect = lower value
active: locus YDR137W, strain rgp1, stronger effect = lower value 0.839
inactive: locus YAL013W, strain DEP1, stronger effect = lower value 0.982 | locus YAL021C, strain ccr4, stronger effect = lower value 0.993 | locus YAL026C, strain drs2, stronger effect = lower value 0.996 | locus YAL030W, strain snc1, stronger effect = lower value 0.998 | locus YBL061C, strain skt5, stronger effect = lower value 0.989 | locus YBR009C, strain hhf1, stronger effect = lower value 0.989 | locus YBR021W, strain FUR4, stronger effect = lower value 0.98 | locus YBR023C, strain chs3, stronger effect = lower value 0.99 | locus YBR171W, strain sec66, stronger effect = lower value 1.01 | locus YBR229C, strain ROT2, stronger effect = lower value 0.981 | locus YBR231C, strain swc5, stronger effect = lower value 0.99 | locus YBR279W, strain paf1, stronger effect = lower value 1 | locus YCL011C, strain gbp2, stronger effect = lower value 0.99 | locus YCL016C, strain dcc1, stronger effect = lower value 1.01 | locus YCL029C, strain bik1, stronger effect = lower value 0.957 | locus YCL061C, strain MRC1, stronger effect = lower value 0.985 | locus YCL069W, strain vba3, stronger effect = lower value 0.986 | locus YCR088W, strain abp1, stronger effect = lower value 0.985 | locus YDL005C, strain med2, stronger effect = lower value 1.01 | locus YDL035C, strain GPR1, stronger effect = lower value 1.01 | locus YDL040C, strain nat1, stronger effect = lower value 0.996 | locus YDL074C, strain BRE1, stronger effect = lower value 0.943 | locus YDL101C, strain DUN1, stronger effect = lower value 0.977 | locus YDL134C, strain PPH21, stronger effect = lower value 0.978 | locus YDL185W, strain tfp1, stronger effect = lower value 0.992 | locus YDL192W, strain arf1, stronger effect = lower value 0.989 | locus YDR001C, strain nth1, stronger effect = lower value 0.988 | locus YDR069C, strain doa4, stronger effect = lower value 1.02 | locus YDR101C, strain arx1, stronger effect = lower value 0.954 | locus YDR150W, strain NUM1, stronger effect = lower value 0.976 | locus YDR159W, strain sac3, stronger effect = lower value 0.973 | locus YDR162C, strain NBP2, stronger effect = lower value 0.965 | locus YDR195W, strain ref2 1.02 | locus YDR297W, strain sur2, stronger effect = lower value 1.02 | locus YDR318W, strain mcm21, stronger effect = lower value 0.955 | locus YDR334W, strain swr1, stronger effect = lower value 1 | locus YDR335W, strain msn5, stronger effect = lower value 1.01 | locus YDR388W, stronger effect = lower value 0.974 | locus YDR392W, strain spt3, stronger effect = lower value 0.963 | locus YDR502C, strain sam2, stronger effect = lower value 0.969 | locus YEL003W, strain gim4, stronger effect = lower value 1.01 | locus YEL037C, strain rad23, stronger effect = lower value 0.997 | locus YEL061C, strain CIN8 (second series), stronger effect = lower value 0.993 | locus YEL061C, strain CIN8, stronger effect = lower value 0.98 | locus YER015W, strain faa2, stronger effect = lower value 0.998 | locus YER016W, strain bim1, stronger effect = lower value 0.999 | locus YER110C, stronger effect = lower value 0.954 | locus YER111C, strain swi4, stronger effect = lower value 0.997 | locus YER155C, strain BEM2 (second series), stronger effect = lower value 1.01 | locus YER155C, strain BEM2, stronger effect = lower value 0.983 | locus YER167W, strain BCK2, stronger effect = lower value 0.975 | locus YFR010W, strain ubp6, stronger effect = lower value 1.01 | locus YGL078C, strain dbp3, stronger effect = lower value 0.96 | locus YGL086W, strain mad1, stronger effect = lower value 0.976 | locus YGL167C, strain pmr1, stronger effect = lower value 0.997 | locus YGL173C, strain kem1, stronger effect = lower value 0.998 | locus YGL227W, strain vid30, stronger effect = lower value 0.979 | locus YGL240W, strain doc1, stronger effect = lower value 0.995 | locus YGL248W, strain PDE1, stronger effect = lower value 0.987 | locus YGL253W, strain hxk2, stronger effect = lower value 1.01 | locus YGR078C, strain PAC10, stronger effect = lower value 0.968 | locus YGR135W, strain pre9, stronger effect = lower value 0.971 | locus YGR229C, strain SMI1, stronger effect = lower value 0.942 | locus YGR252W, strain gcn5, stronger effect = lower value 1 | locus YHR013C, strain ard1, stronger effect = lower value 1.13 | locus YHR027C, strain rpn1, stronger effect = lower value 1.03 | locus YHR030C, strain SLT2, stronger effect = lower value 0.967 and 0.86 | locus YHR079C, strain IRE1 (second series), stronger effect = lower value 0.953 | locus YHR079C, strain IRE1, stronger effect = lower value 0.884 | locus YHR094C, strain hxt1, stronger effect = lower value 0.964 | locus YHR129C, strain ARP1, stronger effect = lower value 0.976 | locus YHR142W, strain chs7, stronger effect = lower value 0.988 | locus YHR200W, strain rpn10, stronger effect = lower value 0.982 | locus YIL066C, strain RNR3, stronger effect = lower value 0.948 | locus YIL073C, strain SPO22, stronger effect = lower value 1.04 | locus YIL125W, strain kgd1, stronger effect = lower value 0.957 | locus YIR030C, strain dcg1, stronger effect = lower value 0.953 | locus YJL092W, strain hpr5, stronger effect = lower value 0.989 | locus YJL095W, strain BCK1 (second series), stronger effect = lower value 0.991 | locus YJL115W, strain asf1, stronger effect = lower value 1.01 | locus YJL129C, strain trk1, stronger effect = lower value 0.971 | locus YJL134W, strain LCB3, stronger effect = lower value 0.974 | locus YJL154C, strain vps35, stronger effect = lower value 0.99 | locus YJL164C, strain tpk1, stronger effect = lower value 0.997 | locus YJL166W, strain qcr8, stronger effect = lower value 0.995 | locus YJL168C, strain set2, stronger effect = lower value 0.976 | locus YJL187C, strain SWE1 (second series), stronger effect = lower value 0.983 | locus YJL187C, strain SWE1, stronger effect = lower value 1 | locus YJR043C, strain POL32, stronger effect = lower value 0.942 | locus YJR066W, strain TOR1, stronger effect = lower value 0.842
